# Reference: PubChem BioAssay (NCI)
# This is part of a sample that, as a whole, favours compounds with a hit. Of some 83,000 tested, about 20% had one in any assay.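 Method: cells in 96-well plates; compound added at one concentration; 48 h incubation; percent growth measured; values under 10 scored active.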 Activity calls are given as the source filed them.
# System: MDA-MB-468 breast
# Test: NCI-60 one-dose screen, 48 h (100 = growth as untreated, 0 = no growth, -100 = all killed)
# Details: 10 µM unless noted
row,SMILES,growth
1,CCN(C)c1ccccc1,113% (inactive)
2,COc1cccc(N=Nc2cccc(OC)c2)c1,87.2% (inactive)
3,O=C1c2ccccc2Cc2cccc(Cl)c21,92.7% (inactive)
4,COc1cccc(-c2nc3sccn3c2/C=C/C(=O)c2ccc(C(F)(F)F)cc2)c1,75.6% (inactive)
5,C#CCO[C@H]1CC(CC#C)(CC#C)C(=O)[C@@H]2[C@H]1[C@H]1C[C@@H]3[C@@]4(C)CCC[C@@](C)(C(=O)OC)[C@@H]4CC[C@@]23C=C1C(C)C,94.7% (inactive)
6,CC(C)(C)c1ccc(S(=O)(=O)N[C@H]2CC[C@H]3[C@@H]4CCc5cc(OS(=O)(=O)O)ccc5[C@H]4CC[C@]23C)cc1,58.6% (inactive)
7,O=[N+]([O-])c1ccc(Oc2cccc(C(F)(F)F)c2)c([N+](=O)[O-])c1,-8.95% (active)
8,CCOC(=O)c1cnc2c(OC)ccc(OC)c2c1Cl,113% (inactive)
9,CC(C)(N)COS(=O)(=O)O,107% (inactive)
10,Cl[C@@H]1CCO[C@H](c2cc3ccccc3c3ccccc23)C1,93.4% (inactive)
11,CC(C)(C)c1ccc(OCCCCCCN2CCNCC2)cc1,10.6% (inactive)
12,NC(=O)c1cccc(-n2ccc3cc(NC(=O)Nc4ccc(Cl)c(Cl)c4)ccc32)n1,60.8% (inactive)
13,O=[N+]([O-])c1ccc(Sc2cccc[n+]2[O-])c2nonc12,49.3% (inactive)
14,Cc1ccc(/C=C/c2nn3c(-c4ccco4)nnc3s2)cc1,116% (inactive)
15,COc1ccc(Cn2c(Br)c3c(c2-c2cc(OC)c(OC)c(OC)c2)CCc2sc(NC(=O)c4ccc(OC)cc4)nc2-3)cc1,98.8% (inactive)
16,CCN1CCN(S(=O)(=O)c2oc(-c3ccc(Cl)cc3)nc2C#N)CC1,24% (inactive)
17,O=C1N/C(=N\c2nnc(-c3ccc(O)cc3)s2)S/C1=C\c1ccccc1O,99.4% (inactive)
18,O=C1ON=[N+](c2ccc(Cc3ccc([N+]4=NOC(=O)C4CN4CCOCC4)cc3)cc2)C1CN1CCOCC1 (stereo not given),11.4% (inactive)
19,C/C=C/C1=CN2C(=O)c3cc(OC4OC(C)C(NC)C(C)(O)C4O)c(C)c(O)c3N=C[C@@H]2C1 (stereo not given in full),-57.5% (active)
20,CC/C=C\C[C@@H](O)C/C=C1/C(=O)C=C[C@H]1C/C=C\CCCC(=O)OC,15.9% (inactive)

row,SMILES,growth
1,O=C1Nc2ccccc2/C1=N\c1nnc(-c2ccccc2)o1,69.6% (inactive)
2,COc1cc(-c2csc(NC(=O)Nc3ccc(Cl)cc3)n2)cc(OC)c1OC,13.5% (inactive)
3,O=C(NCCN1CCOCC1)c1cncnc1Nc1ccc2c(ccn2Cc2ccccn2)c1,98% (inactive)
4,N#Cc1cccc(CN2CCC3=C(C2)C(=O)N(Cc2ccc(Cl)cc2)C2=NCCCN23)c1,-16.1% (active)
5,COc1cc(CNC(=O)C2CSC3(C)c4ccccc4C(=O)N23)cc(OC)c1OC (stereo not given),89.6% (inactive)
6,COc1ccc([C@@H]2[C@@H](O)C(=O)N2c2cc(OC)c(OC)c(OC)c2)cc1,2.98% (active)
7,Fc1ccccc1Nc1ccc2nnc(-c3ccncc3)n2n1,105% (inactive)
8,CC/C(=C/c1cc(OC)ccc1O)c1ccc2cc(OC)ccc2[o+]1,45.8% (inactive)
9,CCOC(=O)c1ccc2c(c1)nc(/C=C/c1ccc(Cl)cc1)n2-c1cc(C(C)(C)C)[nH]n1,58.8% (inactive)
10,NC(CSC(c1ccccc1)(c1ccccc1)c1ccccc1)C(=O)O (stereo not given),32.7% (inactive)
11,CC1CCCCN1CCCNC(=O)c1ccc2c(c1)sc1nc(-c3ccc(F)cc3)cn12 (stereo not given),96.3% (inactive)
12,COc1ccc(N2C(=O)CC(c3cc(OC)c(OC)c(OC)c3)C3C2=NC(=O)N3C)cc1 (stereo not given),98.9% (inactive)
13,O=C(Nc1ccc(Cl)c([N+](=O)[O-])c1)Nc1nc2ccccc2s1,40.6% (inactive)
14,COc1cnc2c(c1)C(=O)c1c-2n(CCCNC2=NCCS2)c(=O)c2cc(Cl)ccc12,-4.65% (active)
15,O=C(N=c1n(-c2ccccc2)nc2n1CCN2C1=NCCN1C(=O)c1ccc(Cl)cc1)c1ccc(Cl)cc1,73.6% (inactive)
16,OC(CNC1CCCC1)Cn1c2ccccc2c2ccccc21 (stereo not given),-21.2% (active)
17,CC1(/C=C/c2ccc(-c3ccccc3)cc2)CCn2cnc3ncnc(c32)N1O (stereo not given),-5.41% (active)
18,CCOC(=O)C(=O)/C(=C\c1ccc(Cl)cc1)C(=O)N1C(=S)NC(=O)C1CC(C)C (stereo not given),90% (inactive)
19,CN(C)c1nc(N)c(N=O)c(N)n1,114% (inactive)
20,COc1ccc(CCNC(=O)COc2cc3c(Nc4ccc(F)c(Cl)c4)ncnc3cc2OC)cc1OC,-10.1% (active)
